Reference: ChEMBL document CHEMBL2218924, “A broad activity screen in support of a chemogenomic map for kinase signalling research and drug discovery” (Biochem J, 2013)

Target: T1, Tyrosine-protein kinase receptor TYRO3 (Homo sapiens) (UniProt Q06418)
T1 sequence (whole entry): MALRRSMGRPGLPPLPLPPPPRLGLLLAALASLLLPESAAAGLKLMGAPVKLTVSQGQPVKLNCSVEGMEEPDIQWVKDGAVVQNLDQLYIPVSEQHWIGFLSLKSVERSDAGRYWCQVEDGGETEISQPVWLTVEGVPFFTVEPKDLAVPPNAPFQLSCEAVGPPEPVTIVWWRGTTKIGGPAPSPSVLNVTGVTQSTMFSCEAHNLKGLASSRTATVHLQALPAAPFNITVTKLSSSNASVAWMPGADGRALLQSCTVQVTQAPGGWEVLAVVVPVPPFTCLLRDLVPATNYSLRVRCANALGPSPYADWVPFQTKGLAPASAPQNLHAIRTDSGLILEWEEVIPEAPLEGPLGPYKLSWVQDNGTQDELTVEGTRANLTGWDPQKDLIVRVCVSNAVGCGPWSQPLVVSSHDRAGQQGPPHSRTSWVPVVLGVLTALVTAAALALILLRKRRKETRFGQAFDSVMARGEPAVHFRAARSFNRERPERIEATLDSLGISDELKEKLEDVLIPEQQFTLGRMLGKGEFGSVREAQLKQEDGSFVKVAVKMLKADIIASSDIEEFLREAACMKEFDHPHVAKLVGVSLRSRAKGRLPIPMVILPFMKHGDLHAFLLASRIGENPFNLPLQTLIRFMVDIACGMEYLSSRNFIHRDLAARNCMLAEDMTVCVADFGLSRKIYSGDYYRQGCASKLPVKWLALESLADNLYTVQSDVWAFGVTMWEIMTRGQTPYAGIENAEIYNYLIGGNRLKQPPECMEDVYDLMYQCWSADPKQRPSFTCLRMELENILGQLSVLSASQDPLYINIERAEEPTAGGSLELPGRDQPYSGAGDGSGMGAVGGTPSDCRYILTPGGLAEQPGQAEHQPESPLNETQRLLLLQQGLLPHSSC
Details: at 1 µM

Question: `Oc1cccc(-c2nc(N3CCOCC3)c3oc4ncccc4c3n2)c1` was tested. Which residual activity did it give?
Answer: The residual activity was 82%.

Question: With `O=C(c1cc2cc(O)ccc2[nH]1)c1cc2cc(O)ccc2[nH]1` as the compound, how does the residual activity read?
Answer: The residual activity was 39%.

Question: With `CN(C)S(=O)(=O)c1ccc2c(c1)/C(=C/c1cc3c([nH]1)CCCC3)C(=O)N2` as the compound, how does the residual activity read?
Answer: The residual activity was 67%.

Question: `CC(C)N(CCC(=O)c1ccc2ccccc2c1)Cc1ccccc1` was tested. Which residual activity did it give?
Answer: Its residual activity is 84%.

Question: With `COc1ccc(CNC(=O)Nc2ncc([N+](=O)[O-])s2)cc1` as the compound, how does the residual activity read?
Answer: The residual activity was 106%.

Question: Which residual activity does the source give for `N#C/C(=C1/Nc2ccccc2S1)c1ccnc(NCCc2cccnc2)n1` here?
Answer: Its residual activity is 97%.

Question: `CCCCc1c(-c2ccc(OC)cc2)[nH]c2nccnc12` was tested. Which residual activity did it give?
Answer: Its residual activity is 107%.

Question: `CN([C@@H](Cc1ccc(OS(=O)(=O)c2cccc3cnccc23)cc1)C(=O)N1CCN(c2ccccc2)CC1)S(=O)(=O)c1cccc2cnccc12` was tested. Which residual activity did it give?
Answer: The residual activity was 118%.

Question: With `Nc1nc(Nc2ccc(S(N)(=O)=O)cc2)nn1C(=O)c1c(F)cccc1F` as the compound, how does the residual activity read?
Answer: Its residual activity is 81%.

Question: How did the residual activity turn out when `CCN(CC)CCNC(=O)c1c(C)[nH]c(/C=C2\C(=O)Nc3ccc(Cl)cc32)c1C` was run?
Answer: The residual activity was 24%.

Question: How did the residual activity turn out when `COc1ccc2c(c1)c(C1=C(c3c[nH]c4ccccc34)C(=O)NC1=O)cn2CCCN(C)C` was run?
Answer: The residual activity was 79%.

Question: For `COc1cc2nccc(Oc3ccc(NC(=O)Nc4cc(C)on4)c(Cl)c3)c2cc1OC`, which residual activity is on record?
Answer: The residual activity was 10%.

Target: T1, Tyrosine-protein kinase receptor TYRO3 (Homo sapiens)
Details: at 10 µM

Question: With `Oc1cccc(-c2nc(N3CCOCC3)c3oc4ncccc4c3n2)c1` as the compound, how does the residual activity read?
Answer: Its residual activity is 93%.

Question: With `O=C(c1cc2cc(O)ccc2[nH]1)c1cc2cc(O)ccc2[nH]1` as the compound, how does the residual activity read?
Answer: Its residual activity is 2%.

Question: Which residual activity does the source give for `N#Cc1c(NC(=O)c2cccc3ccccc23)sc2c1CCCC2` here?
Answer: Its residual activity is 92%.

Question: For `CN(C)S(=O)(=O)c1ccc2c(c1)/C(=C/c1cc3c([nH]1)CCCC3)C(=O)N2`, which residual activity is on record?
Answer: The residual activity was 69%.

Question: For `COc1cc2c(cc1OC)-c1n[nH]c(Nc3cccc(F)c3)c1C2`, which residual activity is on record?
Answer: Its residual activity is 50%.

Question: For `COc1ccc(CNC(=O)Nc2ncc([N+](=O)[O-])s2)cc1`, which residual activity is on record?
Answer: The residual activity was 108%.

Question: How did the residual activity turn out when `N#C/C(=C1/Nc2ccccc2S1)c1ccnc(NCCc2cccnc2)n1` was run?
Answer: Its residual activity is 74%.

Question: For `CCCCc1c(-c2ccc(OC)cc2)[nH]c2nccnc12`, which residual activity is on record?
Answer: The residual activity was 105%.

Question: Which residual activity does the source give for `O=C1Nc2ccccc2/C1=C\c1c(Cl)[nH]c2ccccc12` here?
Answer: The residual activity was 67%.

Question: Which residual activity does the source give for `Nc1nc(Nc2ccc(S(N)(=O)=O)cc2)nn1C(=O)c1c(F)cccc1F` here?
Answer: The residual activity was 28%.

Question: Which residual activity does the source give for `CCN(CC)CCNC(=O)c1c(C)[nH]c(/C=C2\C(=O)Nc3ccc(Cl)cc32)c1C` here?
Answer: Its residual activity is -1%.

Question: For `COc1ccc2c(c1)c(C1=C(c3c[nH]c4ccccc34)C(=O)NC1=O)cn2CCCN(C)C`, which residual activity is on record?
Answer: The residual activity was 76%.

Question: With `O=S(=O)(c1cccc2cnccc12)N1CCCNCC1` as the compound, how does the residual activity read?
Answer: The residual activity was 123%.

Question: `COc1cc2nccc(Oc3ccc(NC(=O)Nc4cc(C)on4)c(Cl)c3)c2cc1OC` was tested. Which residual activity did it give?
Answer: The residual activity was 8%.
